These results are taken from PubChem BioAssay (Tox21).

Values joined by “and” are separate entries in the source; they are usually repeats but may differ in a detail not shown here. Equal values may be shown once. A number with no mark means an inactive call. Records with an inconclusive call do not appear. Active and inactive are the calls of the source. Unless noted, calls come from the whole dose curve.

Test [1] in a line: Nuclear factor erythroid 2-related factor 2/antioxidant responsive element (Nrf2/ARE) small molecule agonists: qHTS cell viability counter screen in human keratinocytes (AID 1919968; active = well fitted curve in the direction sought with a large enough effect in the repeat runs; an effect the other way counts as inactive or inconclusive; note: nearly all actives have a fitted effect of over 55% in size; note: potency is the fitted concentration of half-maximal effect). An outline of the steps:
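CellTiter-Fluor fluorescence, read 1 h after reagent, gave viability in the same wells as the ARE-luciferase assay. KeratinoSens cells (1,500/well) had 23 h compound exposure at 37 C/5% CO2 following 5 h plating.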
Background: In qHTS, concentration-response curves come from the screen itself.

A short description of test [2]: Nuclear factor erythroid 2-related factor 2/antioxidant responsive element (Nrf2/ARE) small molecule agonists: luciferase reporter gene qHTS assay in human keratinocytes (AID 1919969; note: nearly all actives have a fitted effect of over 35% in size). (In general: In a reporter assay the amount or activity of a reporter protein is the signal.)
Test [3] has as its target Gonadotropin-releasing hormone receptor (Homo sapiens) (UniProt P30968). Kind of test: Human gonadotropin-releasing hormone receptor (GnRHR) small molecule agonists, calcium flux assay in GnRHR-HEK293 cells (AID 1920063). Note: nearly all actives have a fitted effect of over 35% in size. In a few lines:
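Agonist mode: compounds at 15 concentrations, in triplicate, went onto calcium dye-loaded GnRHR-HEK293 cells. Intracellular calcium was then followed as 480/540 nm fluorescence at 1 s intervals over 3 min.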

Test [4] has as its target KiSS-1 receptor (Homo sapiens) (UniProt Q969F8). Kind of test: Human kisspeptin (KISS1R) small molecule agonists, calcium flux assay in KISS1R-HEK293 cells (AID 1920064; active = well fitted curve in the direction sought with a large enough effect in the repeat runs; an effect the other way counts as inactive or inconclusive). In a few lines: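 Agonist mode: intracellular calcium rise tracked at 1 s intervals over 3 min (480/540 nm) immediately after compound addition to dye-loaded KISS1R-HEK293 stable cells. Each compound tested at 15 concentrations in triplicate.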
Background: Calcium flux is commonly read through the fluorescence of an indicator in the cells.

Test [5] can be described thus: G protein-coupled receptor (GPCR) small molecule agonists, calcium flux assay: HEK293 wild type cell line counter screen (AID 1920065). In a few lines: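 Calcium flux counter screen: compound added in agonist mode at 15 concentrations in triplicate to dye-loaded parental HEK293 cells. Fluorescence (480/540) read kinetically for 3 min; ATP served as positive control.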

Test [6] can be described thus: p53 small molecule agonists, cell-based qHTS assay with rat liver microsomes (AID 1963578). An outline of the steps:
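Quantitative HTS of the Tox21 10K library: p53RE-bla cells, rat liver microsomes plus NADPH at 0.5 mg/mL final each, 16 h at 37 C, beta-lactamase fluorescence detection.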

Test [7] can be described thus: p53 small molecule agonists, cell-based qHTS assay with rat liver microsomes: qHTS cell viability counter screen (AID 1963580). Note: nearly all actives have a fitted effect of over 45% in size. An outline of the steps:
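After the beta-lactamase ratio was read, CellTiter-Glo was added to the same wells and luminescence measured at 30 min; cells had been treated 16 h at 37 C with compounds, rat liver microsomes and NADPH (0.5 mg/mL final each).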

Test [8] in a line: p53 small molecule agonists, cell-based qHTS assay: qHTS cell viability counter screen (AID 1963581). Note: nearly all actives have a fitted effect of over 45% in size. An outline of the steps: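 Counter screen read by CellTiter-Glo luminescence (ATP content, 30 min at room temperature), run in the same wells as the beta-lactamase reporter read. HCT-116 p53RE-bla cells saw compounds for 16 h at 37 C.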
Test [9] is described as follows: p53 small molecule agonists, cell-based qHTS assay (AID 1963582; active = well fitted activation curve with a large enough effect in the signal ratio in the repeat runs, not every such curve was filed as active; the % refers to the signal ratio). An outline of the steps: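 Read-out is beta-lactamase FRET fluorescence after 2 h at room temperature with LiveBLAzer B/G substrate. p53 response element-bla cells were treated 16 h at 37 C with compounds in DMSO, added 5 h after seeding.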
The target of test [10] is 5-hydroxytryptamine receptor 2A (Homo sapiens) (UniProt P28223). Kind of test: 5-hydroxytryptamine receptor 2A (HTR2A) small molecule antagonists, cell-based qHTS assay (AID 1963586). Note: nearly all actives have a fitted effect of over 45% in size. Note: potency is the fitted concentration of half-maximal effect. In a few lines: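 CHO cells stably expressing human HTR2A were plated for 18 h at 37 C, then loaded with calcium dye for 1 h. Compounds were preincubated 5 min at room temperature before DOI (4 nM solution) was added. Kinetic fluorescence was read for 3 min.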

The target is the same in test [11]. The experiment in a line: 5-hydroxytryptamine receptor 2A (HTR2A) small molecule agonists, cell-based qHTS assay (AID 1963587). Note: nearly all actives have a fitted effect of over 30% in size. In a few lines: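 CHO cells stably expressing human HTR2A, plated 18 h, loaded with calcium dye 1 h at 37 C. Agonist mode: compounds added and intracellular calcium fluorescence recorded kinetically for 2 min at 1 sec intervals.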
Test [12] addresses Muscarinic acetylcholine receptor M1 (Homo sapiens) (UniProt P11229). Kind of test: Cholinergic receptor muscarinic 1 (CHRM1) small molecule antagonists, cell-based qHTS assay (AID 1963588). Note: nearly all actives have a fitted effect of over 40% in size. Note: potency is the fitted concentration of half-maximal effect. In a few lines:
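Compounds were tested at 15 concentrations in three independent runs. Dye-loaded CHRM1-CHO cells were exposed 5 min at room temperature before stimulation by acetylcholine added at 50nM. Intracellular calcium was read kinetically on FDSS for 3 min.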

Test [13] shares this target. Kind of test: Cholinergic receptor muscarinic 1 (CHRM1) small molecule agonists, cell-based qHTS assay (AID 1963589). Note: nearly all actives have a fitted effect of over 35% in size. An outline of the steps:
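Agonist-mode calcium-flux screen: compounds at 15 concentrations, three independent runs, were pin-transferred onto dye-loaded human CHRM1-CHO cells. Fluorescence was then recorded kinetically every second over minutes.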

Test [14] can be described thus: cAMP Responsive Elements (CRE) small molecule agonists, cell-based qHTS assay (AID 1963590). An outline of the steps:
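Agonist mode: compound added to CRE-bla HEK 293T cells (2,000/well, 18 h after plating) for 3 h at 37 C/5% CO2. Reporter activity detected via FRET beta-lactamase substrate, 2 h room-temperature loading.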

Test [15] addresses Beta-2 adrenergic receptor (Homo sapiens) (UniProt P07550). Kind of test: Adrenergic beta2 receptor (ADRB2) small molecule antagonists, cell-based qHTS assay (AID 1963592). Note: series mostly up to about 92 µM; nearly all actives have a fitted effect of over 50% in size. In a few lines: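 Assay format: CHO-ADRB2 cells, 18-20hr seeding at 37C/5% CO2, then compound plus 1nM isoproterenol agonist mix for 0.5hr RT. Homogeneous time-resolved fluorescence cAMP detection after 1hr, expressed as 665/615 nm ratio.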

For test [16] the target is unchanged. The experiment in a line: Adrenergic beta2 receptor (ADRB2) small molecule agonists, cell-based qHTS assay (AID 1963593).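 Note: CHO cells stably overexpressing human ADRB2.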 An outline of the steps: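 CHO cells stably over-expressing ADRB2 were plated overnight at 37C, then dosed with compounds plus a stimulation mix containing 100uM IBMX and 25uM Ro-20-1724 for 0.5hr at room temperature. cAMP was measured by HTRF competition, 1hr.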

Test [17] addresses D(2) dopamine receptor (Homo sapiens) (UniProt P14416). Kind of test: Dopamine D2 receptor (DRD2) small molecule agonists, cell-based qHTS assay (AID 1963594). Note: nearly all actives have a fitted effect of over 35% in size. An outline of the steps: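 HEK293 cells stably expressing human DRD2, pre-treated with PDE inhibitor Ro20-1724 (0.1 mM final) and compound 10 min at room temperature, then stimulated with NKH477 (200nM […]) for 30 min. cAMP read by HTRF (665/620 nm).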

For test [18] the target is unchanged. Kind of test: Dopamine D2 receptor (DRD2) small molecule antagonists, cell-based qHTS assay (AID 1963595; active = well fitted inhibition curve with a large enough effect in the signal ratio in the repeat runs, with a control signal flat; the % refers to the signal ratio). An outline of the steps: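 Stable D2 receptor HEK293 line, 24 h after seeding. Compound preincubated 10 min, then quinpirole (12 nM) with forskolin analogue NKH477 (200 nM), 30 min, room temperature. Detection by time-resolved FRET of cAMP.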
Test [19] can be described thus: cAMP Responsive Elements (CRE) small molecule antagonists, cell-based qHTS assay (AID 1963591; active = well fitted inhibition curve with a large enough effect in the signal ratio in the repeat runs, not every such curve was filed as active; the % refers to the signal ratio). An outline of the steps:
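Antagonist mode: compounds are added alongside the adenylyl cyclase activator NKH477 (0.25 uM final) to CRE-bla HEK293T cells for 3 h. LiveBLAzer FRET substrate, 2 h at room temperature, reports bla expression.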

Test [20] in a line: p53 small molecule agonists, cell-based qHTS assay with human liver microsomes: qHTS cell viability counter screen (AID 1963579). Note: nearly all actives have a fitted effect of over 45% in size. In a few lines: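 Viability of p53RE-bla cells is measured as CellTiter-Glo luminescence following a 16 h, 37 C incubation with compound, liver microsomes from human donors and NADPH.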
% is set by controls: 0 for no effect and ±100 for the full control effect.

Sequence of Gonadotropin-releasing hormone receptor (Homo sapiens) (P30968 whole entry, looked up): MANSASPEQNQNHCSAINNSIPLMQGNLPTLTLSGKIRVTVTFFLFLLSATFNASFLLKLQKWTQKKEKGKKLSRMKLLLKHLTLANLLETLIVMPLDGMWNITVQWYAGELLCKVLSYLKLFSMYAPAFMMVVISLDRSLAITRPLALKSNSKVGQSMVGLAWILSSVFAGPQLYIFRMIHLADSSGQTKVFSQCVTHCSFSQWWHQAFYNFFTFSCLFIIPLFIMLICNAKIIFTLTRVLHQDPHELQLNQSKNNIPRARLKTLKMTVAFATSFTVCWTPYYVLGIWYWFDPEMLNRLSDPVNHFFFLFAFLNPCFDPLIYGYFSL
Sequence of 5-hydroxytryptamine receptor 2A (Homo sapiens) (P28223 whole entry, looked up): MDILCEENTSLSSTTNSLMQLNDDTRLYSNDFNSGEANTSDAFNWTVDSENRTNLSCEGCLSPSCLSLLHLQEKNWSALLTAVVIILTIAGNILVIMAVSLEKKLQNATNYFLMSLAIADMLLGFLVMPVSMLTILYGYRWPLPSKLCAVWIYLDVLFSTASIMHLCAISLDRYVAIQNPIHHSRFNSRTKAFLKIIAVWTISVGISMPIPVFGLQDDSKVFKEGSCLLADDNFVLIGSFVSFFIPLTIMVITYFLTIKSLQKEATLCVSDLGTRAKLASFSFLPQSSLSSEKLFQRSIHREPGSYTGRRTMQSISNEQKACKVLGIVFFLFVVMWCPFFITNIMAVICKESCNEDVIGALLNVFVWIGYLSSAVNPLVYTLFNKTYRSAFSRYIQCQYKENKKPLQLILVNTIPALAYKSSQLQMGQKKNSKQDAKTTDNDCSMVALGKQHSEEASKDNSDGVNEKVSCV
Sequence of Beta-2 adrenergic receptor (Homo sapiens) (P07550 whole entry, looked up): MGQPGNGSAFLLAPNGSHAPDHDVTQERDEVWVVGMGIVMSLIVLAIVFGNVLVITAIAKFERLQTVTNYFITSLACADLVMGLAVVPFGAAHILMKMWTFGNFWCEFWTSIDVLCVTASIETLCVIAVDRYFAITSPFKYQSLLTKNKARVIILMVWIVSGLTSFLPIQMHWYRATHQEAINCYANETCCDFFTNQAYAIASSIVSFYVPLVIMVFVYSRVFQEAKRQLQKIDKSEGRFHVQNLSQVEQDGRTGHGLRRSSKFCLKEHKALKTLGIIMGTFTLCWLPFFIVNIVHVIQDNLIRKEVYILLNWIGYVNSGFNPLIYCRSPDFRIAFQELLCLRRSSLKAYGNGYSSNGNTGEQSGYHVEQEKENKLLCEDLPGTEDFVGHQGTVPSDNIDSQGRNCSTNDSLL
Sequence of Muscarinic acetylcholine receptor M1 (Homo sapiens) (P11229 whole entry, looked up): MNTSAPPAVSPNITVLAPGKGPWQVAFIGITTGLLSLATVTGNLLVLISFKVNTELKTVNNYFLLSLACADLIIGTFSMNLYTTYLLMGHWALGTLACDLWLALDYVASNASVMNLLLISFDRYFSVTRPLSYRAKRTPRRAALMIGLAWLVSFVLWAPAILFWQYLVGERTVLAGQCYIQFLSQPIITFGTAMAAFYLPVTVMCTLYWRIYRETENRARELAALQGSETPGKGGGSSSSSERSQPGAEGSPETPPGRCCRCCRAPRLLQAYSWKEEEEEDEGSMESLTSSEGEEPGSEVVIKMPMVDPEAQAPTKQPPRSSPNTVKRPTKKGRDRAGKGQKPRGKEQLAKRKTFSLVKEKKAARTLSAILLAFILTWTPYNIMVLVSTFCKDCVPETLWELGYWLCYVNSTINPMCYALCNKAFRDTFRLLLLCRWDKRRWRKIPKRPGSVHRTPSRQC
Sequence of KiSS-1 receptor (Homo sapiens) (Q969F8 whole entry, looked up): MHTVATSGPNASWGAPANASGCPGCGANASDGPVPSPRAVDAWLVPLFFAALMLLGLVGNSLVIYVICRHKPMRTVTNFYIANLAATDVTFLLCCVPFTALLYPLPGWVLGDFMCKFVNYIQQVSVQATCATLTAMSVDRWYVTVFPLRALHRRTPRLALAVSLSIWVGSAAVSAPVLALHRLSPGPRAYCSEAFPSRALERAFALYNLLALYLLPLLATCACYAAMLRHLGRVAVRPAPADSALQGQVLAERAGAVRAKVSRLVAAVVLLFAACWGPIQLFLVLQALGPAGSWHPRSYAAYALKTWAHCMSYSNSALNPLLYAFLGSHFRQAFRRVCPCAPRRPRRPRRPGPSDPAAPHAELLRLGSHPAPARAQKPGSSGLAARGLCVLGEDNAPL
Sequence of D(2) dopamine receptor (Homo sapiens) (P14416 whole entry, looked up): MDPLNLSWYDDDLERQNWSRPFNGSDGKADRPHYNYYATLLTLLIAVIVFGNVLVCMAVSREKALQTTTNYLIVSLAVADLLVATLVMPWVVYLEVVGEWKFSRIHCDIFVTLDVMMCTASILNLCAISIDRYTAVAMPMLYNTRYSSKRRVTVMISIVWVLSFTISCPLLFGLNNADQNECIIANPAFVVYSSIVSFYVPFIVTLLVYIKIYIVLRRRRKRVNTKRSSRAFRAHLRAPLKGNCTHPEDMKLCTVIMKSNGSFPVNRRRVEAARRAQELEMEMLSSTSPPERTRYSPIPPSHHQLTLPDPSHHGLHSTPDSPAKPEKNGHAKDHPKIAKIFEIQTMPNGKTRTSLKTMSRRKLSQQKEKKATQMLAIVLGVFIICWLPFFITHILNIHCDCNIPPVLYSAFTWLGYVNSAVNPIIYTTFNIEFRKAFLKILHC

In the case of `CC[C@H](c1ccc(O)cc1)[C@@H](CC)c1ccc(O)cc1`, the Potency was 54.5 µM (active) in [1]; 33.4 µM (active) and 14.5 µM (active) in test [10]; 7.29 µM (active) in test [12]. For the same compound, the Potency result in test [2], in [3], in test [4], in [5], in [6] and in [7] was “inactive” throughout. The Potency entry in test [8], in [9], in test [11], in test [13], in test [14] and in [15] was “inactive” each time. Also, the Potency result in test [16], in [17] and in test [18] was “inactive” in each case.
For the compound `C[Si](C)=O`, the activity change, negative = cytotoxicity in test [1] was 4.07% [at 8.39 µM]; in [7], 11.3% [at 5.99 µM]; in test [8] it was 1.47% [at 5.99 µM]. In test [2], the activity, positive = activation was -5.78% [at 8.39 µM]. The activity change in test [3] was -0.63% [at 5.22 µM, stronger effect = higher value]. For the same compound, the activation was -1.56% [at 6.97 µM] in [4]; 0.129% [at 5.23 µM] in test [5]; 0.12% [at 5.99 µM] in test [6]; -0.704% [at 5.99 µM] in test [9]; 0.463% [at 8.39 µM] in [14]; 7.37% [at 8.39 µM] in test [16]. Moreover, the activation in test [17] was 4.84% [at 8.39 µM]. The activity, negative = inhibition was 1.83% [at 5.62 µM] in test [10] and -3.21% [at 5.58 µM] in test [12]. Further, the activity change, negative = inhibition was -3.7% [at 8.39 µM] in [19], -1.43% [at 8.39 µM] in [15] and 6.58% [at 8.38 µM] in [18].
In the case of `CC(C)[C@H]1CC[C@@H](C)CC1=O`, the Potency result in [1], in [2], in [3], in test [4], in test [5] and in [6] was “inactive” each time. Moreover, the Potency entry in [7], in test [8], in test [10], in [11], in test [12] and in test [13] was “inactive” each time. For the same compound, the Potency entry in [14], in [19], in test [15], in test [16] and in test [18] was “inactive” throughout.
Turning to `CCC(C)C(=O)OCCc1ccccc1` (stereo not drawn), the Potency result in test [1], in test [2], in test [3], in test [4], in test [5] and in test [6] was “inactive” in each case. Also, the Potency result in test [7], in test [8], in [9], in test [10], in test [11] and in test [12] was “inactive” in each case. The Potency entry in test [13], in test [14], in test [19], in [15], in test [16] and in test [17] was “inactive” throughout. The Potency result in test [18] was “inactive”.
Turning to `NS(=O)(=O)c1cc2c(cc1Cl)NC(C1CC3C=CC1C3)NS2(=O)=O` (stereo not drawn), the Potency result in test [1], in test [2], in test [3], in test [4], in [5] and in test [6] was “inactive” throughout. Further, the Potency entry in [7], in test [8], in test [9], in test [10], in [11] and in test [14] was “inactive” throughout. Moreover, the Potency result in test [19], in test [17] and in [18] was “inactive” each time.
Regarding `O=c1oc2c(O)c(O)cc3c(=O)oc4c(O)c(O)cc1c4c23`, the activity change, negative = cytotoxicity in test [1] was -4.32% [at 19 µM]; in test [20], 3.06% [at 13.5 µM]; in [8], -7.94% [at 13.5 µM]. In addition, the activity, positive = activation in [2] was -10.8% [at 19 µM]. The activity change in test [3] is 0.294% [at 11.8 µM, stronger effect = higher value]. The activation is -1.64% [at 15.8 µM] in [4]; 0.163% [at 11.8 µM] in [5]; -5.41% [at 13.6 µM] in [6]; 2.19% [at 15.9 µM] in test [11]; 0.409% [at 15.8 µM] in [13]; -1.26% [at 19 µM] in test [14]. Also, the activation in [16] is -28.3% [at 19 µM]; in test [17] it was 15.6% [at 19 µM]. Further, the results for the activity, negative = inhibition in [10] and in test [12] were -5.93% [at 12.7 µM] and 14.7% [at 12.6 µM], respectively. The activity change, negative = inhibition is -7.75% [at 18.9 µM] in [19], -0.63% [at 19 µM] in test [15] and 0.195% [at 18.9 µM] in test [18].
For the compound `C=C(C)C(=O)OCCOCCOCCOC(=O)C(=C)C`, the Potency result in test [1], in test [2], in test [3], in [4], in test [5] and in test [6] was “inactive” throughout. For the same compound, the Potency result in test [7], in test [8], in test [10], in test [11], in test [12] and in [13] was “inactive” throughout. Also, the Potency entry in test [17] and in [18] was “inactive” throughout.
